# Test: compound effects on multiple myeloma cell viability – MM1S, calcein-AM fluorescence, 48 h, basal, profiling panel (AID 1165); also: test concentration not given here
# Conditions: higher = more signal
row,SMILES,z-score
1,CC(C)[Si]1(C(C)C)O[C@@H](c2ccccc2)c2cc(-c3ccc(-c4ccc(Cl)c(Cl)c4)o3)nc(-c3ccccc3)c21,-2.62
2,OCCCC1=CC(c2cccs2)N(Cc2cc3c(cc2Br)OCO3)CC1 (stereo not given),-1.44
3,CCOC(=O)C[C@H]1[C@H](OC(=O)c2ccc(C(=O)c3ccccc3)cc2)[C@@H](NC(=O)c2ccc3ccccc3c2)c2cc(OCCCO)ccc2N1C(=O)Cc1ccc(OC)cc1,0.655
4,C=C(CC1([C@@H](NP(=O)(c2ccccc2)c2ccccc2)[C@H]2C[C@@H]2CCCC)CC1)c1ccccc1,-2.74
5,COc1cc(COC(C)=O)ccc1OC(C)=O,-0.0098
6,C=C(CCCC)/C(=C/C[C@@H](OC(=O)c1ccncc1)c1ccc(OCCO)cc1)c1cc(C(=O)OC)ccc1OC,-0.61
7,C=C(CCCC)C(=O)CC[C@@H](OC(=O)c1ccccc1-c1ccccc1C(=O)O)c1ccc(OCCO)cc1,-3.37
8,COCCOC(=O)N1C(=O)[C@@]2(c3cc(C#CCC(C(=O)OC)C(=O)OC)ccc31)[C@H](C(=O)Nc1nc3ccccc3s1)[C@H]1C(=O)O[C@H](c3ccccc3)[C@H](c3ccccc3)N1[C@@H]2c1ccccc1OCCO,-0.139
9,NC(=O)N1C(=O)C2C(C1=O)C1C=C(c3ccc(CO)cc3)C2C(c2cccs2)N1Cc1cccc(OC(F)(F)F)c1 (stereo not given),-2.08
10,COCCOC(=O)N1C(=O)[C@@]2(c3cc(C#CCNC(N)=O)ccc31)[C@H](C(=O)N1CCN(c3ncccn3)CC1)[C@H]1C(=O)O[C@H](c3ccccc3)[C@H](c3ccccc3)N1[C@@H]2c1ccc(OCCO)cc1,0.63
11,CCCc1cc2c(n1Cc1cc(F)cc(F)c1)C(C)C1CN(C(=O)c3ccccc3)C(C)(C(=O)OC)C21 (stereo not given),-1.7
12,CCCC[C@@H]1C[C@H]1[C@@H](NC(=O)c1ccco1)c1ccc(-c2ccccc2)cc1,-0.15
13,C=CC[C@@]12N=C(c3ccc(OCCCO)cc3)O[C@@H]1c1ccccc1N(C)C2=O,-1.79
14,COC(=O)[C@@]1(Cc2ccccc2)N=C(c2ccc(OCCCO)cc2)O[C@H]1c1ccccc1,-3.6
15,COc1cccc(-c2cccc(=O)o2)c1,0.192
16,C=C[C@H](CO[Si](CC)(CC)CC)N(Cc1ccc(OC(C)=O)c(OC)c1)S(=O)(=O)c1ccc(Br)cc1,-3.23
17,NC(=O)NCC#Cc1ccc2c(c1)[C@]1(C(=O)N2)[C@H](c2ccc(O)cc2)N2[C@H](c3ccccc3)[C@H](c3ccccc3)OC(=O)[C@H]2[C@@H]1C(=O)O,0.343
18,COC(=O)C[C@H]1O[C@]2(C(=O)N(C)c3ccccc32)[C@@H](C)[C@@H]1[Si](C)(C)F,0.0544

row,SMILES,z-score
1,O=C1C2C=CC(C(O)c3cc(C(F)(F)F)cc(C(F)(F)F)c3)N(n3cnnc3)C2C(=O)N1Cc1ccccc1 (stereo not given),0.0347
2,Cc1nc2cc(Br)ccc2c(=O)o1,0.729
3,C=C(CCCC)/C(=C/C[C@@H](OC(C)=O)c1ccc(OCCO)cc1)c1cnc2ccccc2c1,-1.27
4,COc1cc2c(cc1O)C(C1CC1)N(Cc1sc3ccccc3c1Cl)CC2 (stereo not given),-3.32
5,COc1cc2c(cc1O)C(c1cccs1)N(C)CC2 (stereo not given),0.405
6,CN1C=C(C(=O)OCCS(C)(=O)=O)C(C(=O)OCCS(C)(=O)=O)=CC(c2ccc(CO)cc2)=CC1C1CC1 (stereo not given),-0.807
7,Cc1ccc(N2C(=O)c3ccccc3[C@@H](C(=O)NC3CC3)[C@@H]2c2ccc(CO)cc2)nc1,0.0291
8,O=C1C[C@@](C(=O)NCC(F)(F)F)(c2ccc([N+](=O)[O-])cc2)[C@@H](c2ccc(CO)cc2I)N1C1CCCCC1,-2.28
9,Cc1ccc(S[C@]2(C(=O)NCCCN(C)C)CC(=O)N(Cc3cc(C(F)(F)F)cc(C(F)(F)F)c3)[C@@H]2c2ccc(CO)cc2)cc1,-0.47
10,C=C(COC)/C(=C/C[C@@H](OC(=O)c1ccncc1)c1ccc(CO)o1)c1cc(C(=O)OC)ccc1OC,-0.761
11,C=C[C@H](OC)[C@@H](OC(=O)Nc1ccc(OC)cc1)c1ccc(O)c(F)c1,-2.06
12,COCCOC(=O)N1C(=O)[C@@]2(c3cc(C#CC4(O)CCCCCC4)ccc31)[C@H](c1ccccc1OCCO)N1[C@H](c3ccccc3)[C@H](c3ccccc3)OC(=O)[C@H]1[C@@H]2C(=O)N1CCN(c2ncccn2)CC1,-0.404
13,C=CC(=C)[C@H]1Oc2ccccc2S(=O)(=O)N2CCC[C@@H]12,-0.391
14,[N-]=[N+]=Nc1ccccc1[C@@H]1OC(c2ccc(OCCCO)cc2)=N[C@]1(Cc1ccccc1)C(=O)N1CCOCC1,-3
15,COCCOC(=O)N1C(=O)[C@@]2(c3cc(C#CCCO)ccc31)[C@H](C(N)=O)[C@H]1C(=O)O[C@H](c3ccccc3)[C@H](c3ccccc3)N1[C@@H]2c1ccc(O)cc1,0.0119
16,C=C(C(=O)CC[C@@H](OC(=O)c1cccnc1)c1ccccc1OCCO)C(C)C,-1.81
17,C=CCNC(=O)[C@H]1[C@@H]2C(=O)O[C@@H](c3ccccc3)[C@@H](c3ccccc3)N2[C@@H](c2ccccc2OCCO)[C@]12C(=O)Nc1ccc(C#CCC(C(=O)OC)C(=O)OC)cc12,-3.34
